Laboratory results from PubChem BioAssay (NCI).
Compounds without any hit were thinned out: in the full panel of roughly 83,000, 20% have a hit.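 Each cell line was grown in a 96-well plate and treated with one concentration of compound for 48 hours. Values below 10 were considered active.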 Unmarked numbers belong to inactive results. Activity calls are given as the source filed them.

The molecules below were run on HL-60(TB) leukemia (assay: NCI-60 one-dose screen, 48 h (100 = growth as untreated, 0 = no growth, -100 = all killed)). Settings: 10 µM unless noted.

| SMILES | growth |
| --- | --- |
| O=[N+]([O-])C=C(c1ccccc1)c1ccccc1 | 60.2% |
| O=C(NC[C@H](O)CN1CCc2ccccc2C1)c1cc(NC2COC2)ncn1 | 119% |
| c1cc(N2CCCC2)c2nc(-c3[nH]ncc3Nc3ncnc4[nH]ccc34)[nH]c2c1 | -15.9% (active) |
| CCCCn1cnc2c(Sc3c([N+](=O)[O-])ncn3C)nc(N)nc21 | 54.3% |
| C=CC(=O)N1CCC[C@H](n2c(=O)n(-c3ccc(Oc4ccccc4)cc3)c3c(N)ncnc32)C1 | 92.4% |
| O=C1c2ccccc2C(=O)c2c1oc1c2c(=O)[nH]c2ccc(Cl)cc21 | 94.5% |
| COc1ccc(CC(C#N)c2cc3ccccc3[nH]2)cc1 (centres undefined) | 97.5% |
| O=C(C=P(c1ccccc1)(c1ccccc1)c1ccccc1)c1ccc(Br)cc1 | 8.84% (active) |
| COc1cccc(Nc2nc(NCCO)c3ccccc3n2)c1 | 61.4% |
